# Screening data: PubChem, National Center for Advancing Translational Sciences (NCATS)
# Shown is part of a subset that was picked to be rich in hits.
# KDM5B inhibitor = blocks human KDM5B histone demethylase activity; KDM5B demethylase, FDH-coupled NADH fluorescence (FDH is formaldehyde dehydrogenase); Q9UGL1; AID 1347165; Potency, µM (titrated, usually from 57.7 µM), usual class: inhibitors; actives 2.6% (n = 220,000); active = well fitted inhibition curve with a large enough effect; note: 0% is about no effect; nearly all actives have a fitted effect of over 70% in size
#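 qHTS format, multiple compound concentrations. Buffer 50 mM HEPES pH 7.5/0.01% Tween-20; 200 nM KDM5BΔAP final; 10 min compound preincubation; substrate-mix levels 12.5 µM peptide, 25 µM α-KG, 0.25 mM NAD⁺; 30 min RT; ΔRFU.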
# Numbers without * were called inactive; i = inactive. Potency is the fitted concentration of half-maximal effect.
SMILES,KDM5B inhibitor
COc1cccc(CNC[C@H]2O[C@H](Cc3cc(-c4ccccn4)on3)CC[C@@H]2O)c1,i
COc1ccccc1CNC(=O)C1CCCN(c2nn3cc(-c4ccc(C)cc4)nc3s2)C1 (stereo unspecified),i
CN1CCCN(C(=O)c2ccco2)c2ccccc21,i
CCN(CC)C(=O)c1cc(-c2ccncc2)nc2ccccc12,i
CCOC(=O)C1=C(CNc2ccc(C)c(Cl)c2)NC(=O)NC1c1ccc(Cl)cc1 (stereo unspecified),i
O=C(N[C@H](CO)c1ccccc1)C1CCC(CNS(=O)(=O)c2ccc(Cl)cc2)CC1 (stereo partly specified),i
Cc1[nH]c2ccccc2c1C1c2ccccc2C(=O)N1CCC(=O)NCCN(C)C (stereo unspecified),i
COc1ccc(-c2cnc(NC(=O)NCc3ccc(C)cc3)n2C)cc1,i
Cc1ccccc1CC(=O)NCc1nnc2c(-c3nc(C(C)C)no3)cccn12,22µM*
Cc1ccc(F)c(S(=O)(=O)NCc2cccc3c2OCCO3)c1,i
CCCN(CCC)S(=O)(=O)NC1CCN(c2ncccn2)CC1,i
Cc1ccccc1Nc1nc2c(c(=O)[nH]c(=O)n2C)n1CC(=O)O,i
CS(=O)(=O)N1CCC(OC2CCN(C(=O)NC3CCCC3)CC2)CC1,i
CCCc1noc(-c2cccn3c(CNC(=O)c4cc(F)ccc4Cl)nnc23)n1,25µM*
COc1ccc2[nH]c(CO)cc2c1,i
COCC(=O)N1CCc2c(sc3ncnc(N4CCN(C)CC4)c23)C1,i
CS(=O)(=O)c1ccc(CN2CCN3C(=O)N(Cc4ccccn4)C[C@H]3C2)cc1,28µM*
CC1CCCCC1NC(=O)c1ccc2c(Cl)c3c(nc2c1)CCCC3 (stereo unspecified),i
CCCCCCCCCCCCCCCCN1CCCC1,i
COc1cccc(CN2C(=O)CCCCC2C(=O)N2CCc3ccccc3C2)c1 (stereo unspecified),i
COc1ccc(NC(=O)Cn2c(N(C)Cc3ccccc3)nc(C)cc2=O)cc1OC,i
COCCn1cnnc1SCc1ccc(F)cc1,i
O=C(OC1CCCCC1=O)c1ccc(F)cc1Cl (stereo unspecified),i
CN1C(=O)c2cccn2CC1CNC(=O)c1nccn1C (stereo unspecified),i
Cc1ccccc1COC(=O)c1cnccn1,i
SMILES,KDM5B inhibitor
CC(C)n1nc(C(=O)NCCCN2CCCC2=O)c2ccccc2c1=O,i
CCCCN1C=C(OC(=O)c2ccccc2OC)c2ccccc2S1(=O)=O,i
CN(C(=O)c1cccc(Cl)c1)C1CCCCC1,i
CC(C)C(=O)NCCc1noc(-c2ccccc2)n1,i
CN(C)C(=O)c1ccc(NC(=O)c2ccc(-c3ccccc3)cc2)cc1,i
COc1cc(-c2nnc(SCC(=O)NC3CCCc4ccccc43)o2)cc(OC)c1OC (stereo unspecified),i
COc1ccc(C2=NS(=O)(=O)N(C)C(C(=O)Nc3ccn(Cc4ccccc4C)n3)=C2)cc1,i
COc1ccc(-c2ccnc3nc(C(C)C)nn23)cc1OC,28µM*
COCCCNc1nc2c(S(=O)(=O)c3ccc(C)c(C)c3)nnn2c2ccccc12,79µM*
COc1ccc(C(=O)N(Cc2c(F)cccc2Cl)c2ccccn2)cc1,i
COc1ccc(NC(=O)Cn2ncc3ccccc3c2=O)cc1,i
COc1ccc(CCOC(=O)Cc2coc3cc(C)c(C)cc23)cc1,i
CCn1cc(-c2ccc(C)cc2)cc1C(=O)NC(C)c1ccccn1 (stereo unspecified),i
CN(CC(=O)Nc1ccc(Cl)cc1)C(=O)COc1cccc(F)c1,i
CCCCn1c(CCC(=O)NCc2ccc(OC)cc2)nc2c1c(=O)[nH]c(=O)n2CCCC,i
c1cc(-c2ccnc(NCC3(N4CCOCC4)CCCCC3)n2)ccn1,i
OCCC1CCN(c2ccc(-c3nc(CCCc4ccccc4)no3)cn2)CC1,i
O=C(NC1CCNCC1)c1cc(C2CC2)nc2onc(C3CCNC3)c12 (stereo unspecified),79µM*
CN(C)c1ncc2c(n1)C(C)(C(=O)Nc1ccncc1)CCC2 (stereo unspecified),32µM*
CCc1ccc(C(=O)N2CCCN(c3nnc4ccccn34)CC2)cc1,25µM*
O=C(CSc1nnc2ccccn12)c1ccc(F)cc1,i
Cc1ccc(-n2c(C)nnc2SC(C)C(=O)Nc2cc(C)on2)cc1 (stereo unspecified),i
COc1ccc(-c2cc(C(=O)NC3CC3)c3c(C4CCCNC4)noc3n2)cc1 (stereo unspecified),79µM*
CCc1nnc(Cn2cnc3scc(-c4ccc(C)cc4)c3c2=O)o1,i
CC(c1ccccc1)N(C)C(=O)c1nn(C)c(=O)c2ccccc12 (stereo unspecified),i
SMILES,KDM5B inhibitor
Cc1cccc(NC(=O)N2CCCC(c3nnnn3C)C2)c1 (stereo unspecified),i
COc1cccc(CNC(=O)C2CCN(c3nc4ccccc4o3)CC2)c1,i
CCn1c2c(c(=O)n1-c1ccccc1)CCN(C(=O)c1ccc(Oc3ccccc3)cc1)C2,i
Cc1nnc(-c2cc(C(=O)NC3CCOCC3)ccn2)n1CCc1ccccc1,i
Fc1cccc(CN2CCNc3cc(Nc4cccnc4)ncc3C2)c1,i
Cc1ccc2oc(-c3ccc(NC(=O)c4cc([N+](=O)[O-])ccc4N4CCOCC4)cc3)nc2c1,i
CCn1cnnc1CC1CCN(C(=O)c2cnn3c(C)c(Cc4ccccc4Cl)c(C)nc23)CC1,28µM*
CC(C)c1cccc(C(C)C)c1NC(=O)CCn1cnc2c1c(=O)n(C)c(=O)n2C,i
O=C1c2cc(N3CCOCC3)nc(-c3ccc(F)cc3)c2CN1Cc1ccccc1,35µM*
O=C(NCCN1CCOCC1)c1nn2c(C(F)(F)F)cc(-c3ccccc3)nc2c1Br,i
CC(=O)N1CCN(C(=O)Cn2ccc3cc(Cl)ccc32)CC1,i
COc1ccc(-c2ccc3nnc(CNC(=O)c4ccco4)n3n2)cc1,32µM*
COc1cccc(-c2nc(-c3c(C)noc3C)cc3cc(C)oc23)c1,35µM*
O=[N+]([O-])c1cc(S(=O)(=O)Nc2cccc(Cl)c2)ccc1N/N=C/c1cccc(F)c1,i
CCOc1ccc(CC(=O)NCc2nnc3ccc(-c4ccccc4)nn23)cc1,i
COCCN1C(=O)c2cccn2CC1CNC(=O)c1nccc2ccccc12 (stereo unspecified),i
Cc1cc(C)n(Cc2ccc(C(=O)NCC3Cn4cccc4CN3Cc3ccccc3)o2)n1 (stereo unspecified),32µM*
Cc1noc(C)c1-c1cc2c(cc(-c3ccccc3)n2C)c(N2CCOCC2)n1,22µM*
COc1ccccc1-c1[nH]nc2ncc(-c3cccc(O)c3)nc12,35µM*
COc1ccc(-c2ccnc3nc(N4CCCCC4)[nH]c(=O)c23)cc1,i
CC(c1nnc(SCC(=O)Nc2ccc(Cl)cc2)n1C)N1C(=O)COc2ccccc21 (stereo unspecified),i
